Measured values published in PubChem BioAssay (Tox21).
Results filed as inconclusive are left out. Values without a mark were called inactive. Calls of active or inactive are those of the source. Calls follow the shape of the full dose curve.

Experiment: p53 small molecule agonists, cell-based qHTS assay with human liver microsomes (AID 1963577);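 also: p53 response element beta-lactamase reporter cells with liver microsomes plus NADPH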
Settings: HCT-116 p53RE-bla with human liver microsomes, ratio, 16 h; series mostly up to 66 µM; activation: at the top concentration
Excerpt: National Center for Advancing Translational Sciences [NCATS]
Division of Preclinical Innovation [DPI]
U.S. Environmental Protection Agency [EPA]
National Institutes of Environmental Health Sciences [NIEHS]
National Toxicology Program [NTP]
U.S. Food and Drug Administration [FDA]
p53, a tumor suppressor protein, is activated following cellular insult, including DNA damage and other cellular stresses. The activation of p53 regulates cell fate by inducing DNA repair, cell cycle arrest, apoptosis, or cellular senescence. The activation of p53, therefore, is a good indicator of DNA damage and other cellular stresses. […] The activation of the reporter gene under culture conditions can be detected by fluorescence intensity.
Tox21 Assay Protocol Summary:
The p53RE-bla cells were dispensed at 4,000cells/3ul/well in 1536-well black-clear bottom plates. After the assay plates were incubated at 37 C, 5% CO2 incubator for 5 hours, 23 nL of compounds dissolved in DMSO, positive controls or DMSO only was transferred to the assay plate. Following compound addition, 3 uL of human liver microsomes (XenoTech, Kansas City, KS) at final concentration of 0.5 mg/mL and 1uL of Beta-Nicotinamide adenine dinucleotide 2-phosphate (NADPH) at final concentration of 0.5 mg/mL were transferred to the assay plate. The plates were incubated at 37 C for 16 hours. 1 uL of LiveBLAzer detection mixture was added to each well and the plates were incubated at room temperature in the dark for 2 h.
% is scaled to controls: 0 for no effect and ±100 for the full control effect.

Structure (SMILES)	activation	Potency
CCOc1cccc(C2(N3CCN(c4ccccc4)CC3)CCC(C)CC2)c1 (stereo not given)	-1.47%	–
OC(c1ccc(Cl)cc1)(c1ccc(Cl)cc1)C(Cl)(Cl)Cl	-1.9%	–
O=C(O)C(F)(F)C(F)(F)C(F)(F)C(F)(F)C(F)(F)C(F)(F)C(F)(F)C(F)(F)C(F)(F)F	0.354%	–
O=[N+]([O-])c1ccc2c3c(cccc13)CC2	11.4%	–
CC[N+]1(C)CCCC(OC(=O)C(O)(c2ccccc2)c2ccccc2)C1 (stereo not given)	-1.53% [at 30.3 µM]	–
COC(N)=O	-0.326%	–
CC/C(=N\OC/C=C/Cl)C1=C(O)CC(C2CCOCC2)CC1=O (stereo not given)	4.28%	–
C[N+](C)(C)CCCl	-2.43%	–
CC(C)(C)NC[C@H](O)c1ccc(O)cc1Cl	-2.48% [at 30.3 µM]	–
Oc1cc(Cl)c(Cl)c(Cl)c1	-2.77%	–
CC1(C)CC/C(=C/c2ccc(Cl)cc2)C1(O)Cn1cncn1 (stereo not given)	0.843%	–
Clc1cc(Cl)c(-c2cc(Cl)c(Cl)cc2Cl)cc1Cl	-0.206% [at 30.3 µM]	–
N[C@@H]1C[C@H]1c1ccccc1	-0.851% [at 30.3 µM]	–
CCN(CC)c1nc(C)cc(OP(=S)(OC)OC)n1	0.322%	–
O=S1(=O)OCC2C(CO1)C1(Cl)C(Cl)=C(Cl)C2(Cl)C1(Cl)Cl (stereo not given)	-3.27%	–
C=C(C)C(=O)[O][Sn]([CH2]CCC)([CH2]CCC)[CH2]CCC	-12.7%	–
CCC(C)c1cc(C(C)(C)C)cc(-n2nc3ccccc3n2)c1O (stereo not given)	3.46% [at 30.3 µM]	–
CC[C@H]1C[C@@H]2C[C@H]3c4[nH]c5ccc(OC)cc5c4CCN(C2)[C@@H]13	-8.47%	–
O=C1NCN(c2ccccc2)C12CCN(CCCOc1ccc(F)cc1)CC2	3.62% [at 30.3 µM]	–
CCc1ccc(C(=O)NN(C(=O)c2cc(C)cc(C)c2)C(C)(C)C)cc1	-17%	–

Structure (SMILES)	activation	Potency
C[CH2][Hg][N]1C(=O)C2C(C1=O)C1(Cl)C(Cl)=C(Cl)C2(Cl)C1(Cl)Cl (stereo not given)	-12.1% [at 13.5 µM]	–
CSC1=N[C@@](C)(c2ccccc2)C(=O)N1Nc1ccccc1	-5.4%	–
C=CCc1ccc(OC(=O)Cc2ccccc2)c(OC)c1	-6.01%	–
CSc1nc(N=[N+]=[N-])nc(NC(C)C)n1	-10.1%	–
O=NN(CCO)CCO	-0.159%	–
Oc1ccc(I)cc1	-14.4%	–
Cc1cc(=O)[nH]o1	0.0745%	–
N#C/C=C/c1ccccc1	3.03%	–
[As]#[In]	-4.45%	–
Clc1cc(C(Cl)(Cl)Cl)cnc1Cl	-2.31%	–
OC(c1ccccc1)(c1ccccc1)C1CCNCC1	0.0749% [at 30.3 µM]	–
CCN1CCC2(CC1)COc1cc3c(cc12)N(C(=O)c1ccc(-c2ccc(-c4nnc(C)o4)cc2C)cc1)CC3	-15.2%	–
CC(C)(C)c1cc(O)ccc1O	–	inactive
C[C@H](N)[C@H](O)c1ccc(O)c(O)c1	-0.284% [at 30.3 µM]	–
[F][Sn]([c]1ccccc1)([c]1ccccc1)[c]1ccccc1	-12.3%	–
O=C(c1ccccc1)C(Cl)Cl	-5.73%	–
COc1ccc(C(=O)N2CCCC2=O)cc1	0.0208% [at 30.3 µM]	–
CC(Cc1ccccc1)NCCCCl (stereo not given)	1.1% [at 30.3 µM]	–
CC(C)c1c(CN(C)C(C)Cc2ccccc2)n(C)n(-c2ccccc2)c1=O (stereo not given)	1.21% [at 30.3 µM]	–
Clc1ccc(CO/N=C(\Cn2ccnc2)c2ccc(Cl)cc2Cl)c(Cl)c1	11.8% [at 30.3 µM]	–
